CFTR F508del cor – correctors of CFTR F508del function in bronchial epithelial cells. CFBE cells, YFP halide quenching; stimulated with forskolin plus potentiator P3; % fluorescence drop versus neutral controls. activity (quench increase), % at 7.58 µM. 350,000 compounds, 0.36% hits;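 active = mean added fluorescence quench of at least 8% versus neutral control, with both replicates also reaching 8%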;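 note: cells transiently co-express mutant CFTR-F508del with the halide-sensitive YFP; corrector assay measuring rescue of mutant channel to the surface after 24 h compound exposure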
Vif inh – blocks HIV Vif function. HEK293T cells, Vif self-association by quenched fluorescence, imaging, 24 h. inhibition, % at 7.49 µM. 340,000 compounds, 0.35% hits; in the data active = inhibition above about 50%, passing the limit was not always enough
FGF22 binding – FGF22 (human) thermal shift binding. 340,000 compounds, 1.5% hits. recombinant FGF22 thermal shift, SYPRO orange fluorescence; percent of sucrose octasulfate shift, DMSO zero. AID 651658. activity (Tm shift, normalised), % at 9.99 µM. Q9HCT0;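 active = mean Tm shift, scaled 0 neutral to 100 positive control, at about 1.3% or above, every replicate too, limit read from the data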
Target sequence (Q9HCT0 whole entry, looked up): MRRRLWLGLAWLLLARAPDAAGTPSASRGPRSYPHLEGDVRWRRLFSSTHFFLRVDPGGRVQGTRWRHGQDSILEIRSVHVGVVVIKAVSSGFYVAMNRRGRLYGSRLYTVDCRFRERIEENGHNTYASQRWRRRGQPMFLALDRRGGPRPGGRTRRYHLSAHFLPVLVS
Numbers stand for hits; - = inactive; . = not tested or not shown. A selection: hits, their analogues and other compounds. The true share with any hit is near 1.7%.

SMILES	CFTR F508del cor	Vif inh	FGF22 binding
CCOC(=O)c1nnc(-c2ccccc2)nc1N1CC(C)OC(C)C1 (configuration not stated)	-	-	-
CN(C)C(=O)c1cccc(-c2ccc3c(c2)[C@H]2[C@H](CCN2Cc2ccccc2F)[C@H](CO)N3)c1	-	.	-
C[C@@H]1CN([C@@H](C)CO)S(=O)(=O)c2ccc(C#C[C@@H](C)O)cc2O[C@H]1CN(C)CC1CC1	-	.	.
COc1ccc(NC(=O)Nc2ccc3c(c2)[C@H]2C[C@H](CC(=O)N(C)C)O[C@H](CO)[C@H]2O3)cc1	-	.	-
C[C@H]1CCCCO[C@H](CN(C)CC2CCCCC2)[C@@H](C)CN([C@@H](C)CO)C(=O)c2cc(NS(=O)(=O)c3cn(C)cn3)ccc2O1	-	.	-
O=C(Nc1ccccc1)Nc1ccccc1NS(=O)(=O)c1cccs1	-	-	.
COc1ccc(S(=O)(=O)Nc2ccc3c(c2)CC(=O)N([C@@H](C)CO)C[C@@H](C)[C@H](CN(C)C(=O)Nc2ccc(F)cc2)O3)cc1	-	.	-
Cn1nnnc1SCC(=O)N(C1CCCCC1)C1CCS(=O)(=O)C1 (configuration not stated)	.	-	43.2
CO[C@@H]1CN(C)C(=O)c2ccc(NC(=O)c3ccccn3)cc2OC[C@@H](C)N(C(=O)Nc2ccccc2Cl)C[C@H]1C	-	.	.
COc1ccc(C#Cc2ccc([C@@H]3[C@H]4CN(C(=O)c5cccnc5)CC(=O)N4[C@H]3CO)cc2)cc1	-	.	.
O=C(C[C@H]1CC[C@@H]2[C@H](COC[C@H](O)CN2C(=O)Nc2cc(Cl)cc(Cl)c2)O1)N1CCCCC1	-	.	-
COCc1cc(C)nc(OCC(=O)N/N=C/c2ccccc2O)c1C#N	-	-	44
C[C@@H]1CN([C@H](C)CO)C(=O)c2cc(NC(=O)C3CCCCC3)ccc2O[C@@H](C)CCCCO[C@@H]1CN(C)S(=O)(=O)c1ccc(Cl)cc1	-	.	.
c1ccc(Nc2ccc3c4c(cccc24)CC3)cc1	.	111	.
Cc1noc(C)c1COc1ccc(C(=O)N2CCN(S(=O)(=O)c3ccc(Cl)cc3)CC2)cc1	-	-	-
COc1ccc2c(c1)CC[C@@H]1[C@@H]2CC[C@]2(C)[C@@H](C(=O)O)C[C@@H]12	-	-	-
C[C@@H](NC(=O)[C@@H]1[C@@H](CO)[C@@H]2Cn3c(cccc3=O)[C@H]1N2Cc1cccnc1)c1ccccc1	-	.	-
C[C@H](CO)N1C[C@H](C)[C@@H](CN(C)Cc2ccc(Oc3ccccc3)cc2)Oc2c(NC(=O)c3ccc(-c4nccs4)cc3)cccc2C1=O	-	.	-
CCN(CCn1cccn1)C(=O)CC1C(=O)NCCN1Cc1ccc(OC)c(OC)c1 (configuration not stated)	-	-	-
CC(C)N(Cc1nc(-c2ccccc2)no1)C(=O)C(Cl)(Cl)Cl	-	-	43
Cc1ccc(Oc2ccc(S(=O)(=O)Nc3ccc(C(=O)O)cc3)cc2)cc1	-	-	-
Cc1ccc(C23CC4CC(CC(C(=O)N5CCN(C)CC5)(C4)C2)C3)cc1	-	-	-
CCc1nnc(NC(=O)c2cc(OC)c(OC)cc2[N+](=O)[O-])s1	-	-	-
COc1ccc(NC(=O)CC2C(=O)N(c3ccc(OC)cc3)C(=O)N2Cc2ccc(OC)c(OC)c2)cc1 (configuration not stated)	-	-	-
O=[N+]([O-])c1ccc(S(=O)(=O)N2CCN(c3ccccn3)CC2)cc1	-	-	43
SMILES	CFTR F508del cor	Vif inh	FGF22 binding
CCOc1ccc(-c2c(C(=O)N/N=C/c3ccc(C)cc3)nnn2-c2nonc2N)cc1	.	-	-
COc1cccc(/C=N\NC(=O)c2sc(N)nc2C)c1OC	.	-	.
COc1ccc(/C=C/C(=O)c2ccoc2)cc1	.	-	.
CCCn1nnnc1SCC(=O)N1CCCCC1	-	56.5	-
C[C@H](NC(=O)C[C@@H]1C=C[C@@H](NC(=O)C2CC2)[C@H](CO)O1)c1ccccc1	-	.	-
C[C@@H]1CCCCO[C@@H](CN(C)C(=O)Nc2ccc3c(c2)OCO3)[C@@H](C)CN([C@H](C)CO)C(=O)c2cc(NC(=O)c3ccncc3)ccc2O1	-	.	-
Cc1ccc(-c2c(C)n([O-])c3c([n+]2=O)CCCC3)cc1	-	-	-
Cc1noc2ncnc(Oc3ccccc3Cl)c12	-	-	43
Cc1cc(C)c(S(C)(=O)=O)c(N(C)N)n1	-	-	43.1
CCC(=O)c1ccc(OCC(=O)OCC(=O)c2cc(C)n(CC3CCCO3)c2C)cc1 (configuration not stated)	-	-	-
COc1ccccc1-c1cccc2nccn12	-	67	-
Cc1ccc[n+](CC(=O)c2ccc(NC(=O)c3ccccc3)cc2)c1	-	-	44
c1ccc2nc3c(ccc4ccccc43)cc2c1	-	-	-
COc1ccccc1N1CCN(C(CNS(=O)(=O)c2cccs2)c2cccnc2)CC1 (configuration not stated)	8.1	.	-
C[C@H](NC(=O)[C@H]1[C@H](CO)[C@H]2Cn3c(cccc3=O)[C@H]2N1CC1CC1)c1ccccc1	-	.	-
Fc1ccc(F)c(C2=NNC(=NCC3CCCO3)SC2)c1 (configuration not stated)	-	-	43
CCCNC(=O)N[C@@H]1CC[C@@H](CCn2cc(C3CCCC3)nn2)O[C@H]1CO	-	.	-
C[C@H]1CN([C@@H](C)CO)S(=O)(=O)c2ccc(C#Cc3ccc(F)cc3)cc2O[C@H]1CN(C)C(=O)NC1CCCC1	8.6	.	-
C#CCNC(=O)C1=C[C@H](c2cn(C(C)=O)c3ccccc23)C[C@H](OCCCCO)O1	-	.	-
Cc1nnc(SCC2=C(C(=O)O)N3C(=O)C(NC(=O)Cn4ncc(Cl)c4C)C3SC2)s1 (configuration not stated)	-	-	43.0
Nc1ccc(SCc2cccnc2)cc1	-	-	-
O=C(C[C@H]1C=C[C@H](NC(=O)Nc2cc(F)ccc2F)[C@@H](CO)O1)Nc1ccc(-c2ccccc2)cc1	-	.	-
Cc1cc(Cl)ccc1OCC(=O)OCC(=O)Nc1ccc(Cl)cn1	-	-	-
Nc1ccc(C(=O)OCC(=O)N2CCOCC2)cc1[N+](=O)[O-]	-	-	43
COc1ccc(CNC(=O)C2CC(O)CN2C(=O)Nc2ccccc2)cc1 (configuration not stated)	-	-	-
CC1CCC(NC(=O)CCNS(=O)(=O)c2ccccc2)CC1 (configuration not stated)	-	-	-
CCOC(=O)c1cnc(COc2ccc(OC)cc2)[nH]c1=O	53	-	-
O=C(/C=C\c1ccccc1)Nc1ccc(NC(=O)c2ccco2)cc1	-	-	1.5
Nc1cc(C(=O)OCC(=O)N2CCOCC2)ccc1Cl	-	-	-
